This is part of a sample that, as a whole, favours compounds with a hit. Of some 79,000 tested, about 15% had one in any assay. Values without a mark were called inactive. Active and inactive are the calls of the source. No stated cut-off is given here; in the data, active means growth inhibition above about 70%; inactive means the rest.

This test can be described thus: NCI Yeast Anticancer Drug Screen. Data for the bub3 strain (AID 167). The conditions noted are these: S. cerevisiae bub3 mutant strain, at 5.0 µM (retest, dose inferred, filed as 0.5), hits give high values. The gist of the method:
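Yeast carrying a defined mutation is treated with each compound, and growth is compared with that of vehicle-exposed cells to give inhibition.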
In the case of `CCOC(=O)C1C(O)=C(P(=O)(C2=C(O)C(C(=O)OCC)C(c3ccc(OC(C)=O)cc3)C(C(=O)O)C2=O)N(CCCl)CCCl)C(=O)C(C(=O)O)C1c1ccc(OC(C)=O)cc1` (stereo not drawn), the growth inhibition was -4%.
Next, `c1ccc([As+](c2ccccc2)(c2ccccc2)c2cccc3ccccc23)cc1`: 90% (active); `CCCCCCCCc1ccc(OCCN(CCCl)CCCl)cc1`: -4%; `S=C=NCCc1ccccc1`: 5%.
Next, `COC1=C(Cl)C(=O)c2ccccc2C1=O`: 30%; `CN(C)c1ccc(N=Nc2cccc(C(=O)[O-])c2)cc1.CN(C)c1ccc(N=Nc2cccc(C(=O)[O-])c2)cc1.NC1CCCCC1N.O=[N+]([O-])O.[Pt+4]`: 45%.
Next, `CCOC(=O)c1ccc(N=Cc2ccc(N(CCCl)CCCl)cc2C)cc1`: -6%; `O=c1s[se]c2ccccc12`: -2%; `CC1CCC2(OC1)OC1C(O)C3C4CCC5CC(OC6OC(CO)C(OC7OC(CO)C(O)C(OC8OCC(O)C(O)C8O)C7OC7OC(CO)C(O)C(OC8OC(CO)C(O)C(O)C8O)C7O)C(O)C6O)C(O)CC5(C)C4CCC3(C)C1C2C` (stereo not drawn): 97% (active).
Regarding `CN(C)c1ccc(/C=C/c2cc3scc(-c4ccccc4)[n+]3c3ccccc23)cc1`, the growth inhibition was 18%.
Next, `CSCCC([NH-])C(=O)O.CSCCC([NH-])C(=O)O.[Zn+2]` (stereo not drawn): 4%; `O=C(O)CN1CCN(CC(=O)O)CC(=O)[O][Hg][O]C(=O)C1`: 100% (active).
The value for `Cc1c2ccncc2c(CN(CCCl)CCCl)c2c3ccccc3n(C)c12` was -10%.

The values above are taken from PubChem BioAssay (NCI).
